Potency and affinity values are given separately.
These compounds were tested against Protein disulfide-isomerase (Homo sapiens) (UniProt P07237) (assay: inhibition of PDI-driven insulin aggregation – biochemical, turbidity, absorbance, cherry-picked samples, dose response (AID 602350;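 further: 0% = neutral controls and -100% = rutin hydrate positive control wells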)). Settings: recombinant PDI insulin aggregation, absorbance 650 nm, 90 min; series mostly up to 19.5 µM; activity change, negative = inhibition: at the top concentration;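 active means absorbance falls by 30% or more versus neutral controls, with a potency fitted within twice the top valid dose; inconclusive means no clear call, values can overlap the other calls; inactive means change opposite to expected direction, plus the rest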.
Sequence of Protein disulfide-isomerase (Homo sapiens) (P07237 whole entry, looked up): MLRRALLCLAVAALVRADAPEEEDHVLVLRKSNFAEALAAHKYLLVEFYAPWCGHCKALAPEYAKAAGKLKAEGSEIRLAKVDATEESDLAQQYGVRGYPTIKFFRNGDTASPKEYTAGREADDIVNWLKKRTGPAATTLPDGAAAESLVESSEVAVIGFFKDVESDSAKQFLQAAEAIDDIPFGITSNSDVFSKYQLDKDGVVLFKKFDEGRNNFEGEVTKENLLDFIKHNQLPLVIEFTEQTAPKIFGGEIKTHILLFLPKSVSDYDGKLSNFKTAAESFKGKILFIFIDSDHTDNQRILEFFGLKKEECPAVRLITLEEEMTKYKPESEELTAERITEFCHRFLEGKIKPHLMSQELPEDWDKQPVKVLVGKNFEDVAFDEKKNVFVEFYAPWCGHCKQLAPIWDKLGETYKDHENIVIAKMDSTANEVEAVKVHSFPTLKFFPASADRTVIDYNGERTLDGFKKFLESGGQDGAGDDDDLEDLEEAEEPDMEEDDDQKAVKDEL

Activity change, negative = inhibition, inactive:
CN(CCC(=O)Nc1ccc(Br)cc1)Cc1ccccc1 4%, CC(=O)c1ccc(N2CCN(C(=O)c3ccc4[nH]c(C)c(C)c4c3)CC2)cc1 1.67%, O=S(=O)(c1cc(F)ccc1F)N1CCN(c2ncccn2)CC1 0.899%, COCCN(CC(=O)Nc1ccccc1C(F)(F)F)C(=O)/C=C/c1cc(Cl)c2c(c1)OCCO2 11.7%, CCCCC1CCC(c2nc(-c3ccccn3)no2)CC1 (stereo not given) 0.964%, O=C1N[C@@H](Cc2c[nH]c3ccccc23)COC(=O)[C@H](Cc2ccc(F)cc2)C/C=C\C[C@H]1CC(=O)N(CCO)Cc1ccccc1 6.97%, CCOC(=O)c1c(CN(C)C)n(-c2ccc(C)cc2)c2cc(Br)c(O)cc12 -19%, O=C(CCS(=O)(=O)c1ccccc1)N(CCCN1CCOCC1)c1nc2ccccc2s1 -17.5%, Cc1ccc(CN(c2ccc(C(=O)Nc3ccc4c(c3)OCO4)cc2)S(C)(=O)=O)cc1 8.91%, O=C(CN1C(=O)NC2(CCCC2)C1=O)Nc1ccc(C(F)(F)F)cc1 4.1%, CCOC(=O)c1c(CN2CCN(CCO)CC2)n(C)c2cc(Br)c(OC)cc12 6.16%, Cc1noc(C)c1S(=O)(=O)Nc1ccc2c(c1)CC(=O)N([C@H](C)CO)C[C@@H](C)[C@@H](CN(C)S(=O)(=O)c1ccc(F)cc1)O2 -4.77% [at 6.8 µM], O=C(/C=C/c1ccccc1)Nc1scc(-c2ccccc2)c1C(=O)O 2.46%, O=C(N/N=C/c1cccc([N+](=O)[O-])c1)c1cnccn1 21.7%, CN(C)CCN(C(=O)c1ccc(S(=O)(=O)N2CCc3ccccc32)cc1)c1nc2ccc(F)cc2s1 -1.71%

From PubChem BioAssay AID602350 (Broad Institute, 2012)
